Bioassay records as filed in PubChem.
In the library only some 3.1% were active in any assay of this set; here they are far more common.
MEKK2mut PB1 HTS = signal of MEK5 binding to mutant human MEKK2 PB1 domain; bead flow cytometry, Alexa488-MEK5 binding to MEKK2 mutant; 290,000 compounds, 0.35% hits; percent response, % at 10 µM; in the data active = percent response above about 24%, passing the limit was not always enough
UBC13 inh = blocks human UBC13 polyubiquitin chain formation | P61088 | TR-FRET | inhibition, % at 20 µM | 330,000 compounds, 0.47% hits | AID 485273; in the data active = inhibition above about 45%, passing the limit was not always enough; inconclusive = no clear call, values can overlap the other calls
Target sequence (P61088 whole entry, looked up): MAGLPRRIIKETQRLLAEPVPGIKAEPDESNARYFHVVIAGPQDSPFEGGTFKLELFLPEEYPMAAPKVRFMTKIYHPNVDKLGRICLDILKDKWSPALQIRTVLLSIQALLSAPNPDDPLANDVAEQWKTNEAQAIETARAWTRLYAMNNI
MEKK2wt PB1 HTS = raises or lowers MEK5 binding to wildtype human MEKK2 PB1 domain; bead flow cytometry, Alexa488-MEK5 binding to MEKK2 WT; actives lie on both sides; binding response (% of control), % at 10 µM; 290,000 compounds, 1.1% hits; AID 1531; in the data active = binding response below about 67% or above about 130%; inconclusive = no clear call, values can overlap the other calls; inactive = in between
ATG4B inh = ATG4B (human) cysteine protease inhibition | Q9Y4P1 | ATG4B cleavage of LC3-PLA2, NBD-HPC fluorescence, 1 h | inhibition, % at 8.33 µM | 340,000 compounds, 0.51% hits; in the data active = inhibition above about 40%
Target sequence (Q9Y4P1 whole entry, looked up): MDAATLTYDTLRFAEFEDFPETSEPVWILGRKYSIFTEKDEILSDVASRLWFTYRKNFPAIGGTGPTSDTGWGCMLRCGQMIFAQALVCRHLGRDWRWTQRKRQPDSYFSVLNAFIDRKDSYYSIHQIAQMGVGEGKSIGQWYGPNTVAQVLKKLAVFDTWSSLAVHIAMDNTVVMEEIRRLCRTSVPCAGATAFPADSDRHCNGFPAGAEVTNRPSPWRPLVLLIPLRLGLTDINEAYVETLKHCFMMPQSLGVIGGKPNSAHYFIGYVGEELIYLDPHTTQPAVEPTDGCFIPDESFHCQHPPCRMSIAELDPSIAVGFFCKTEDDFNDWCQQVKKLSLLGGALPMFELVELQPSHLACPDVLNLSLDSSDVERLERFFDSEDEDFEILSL
MEKK3 PB1 HTS = raises or lowers MEK5 binding to the human MEKK3 PB1 domain; bead-based flow cytometry, Alexa488-MEK5 binding to MEKK3; actives lie on both sides; 0 = blocked by unlabeled MEK5, 100 = vehicle; Q99759; binding response (% of control), % at 10 µM; 290,000 compounds, 1.4% hits;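 active = binding response more than 3 SD above or below the average of its plate-row segment, actives on both sides; inconclusive = wells at one plate position flagged as instrument error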;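 also: Alexa488 bead fluorescence after subtracting the streptavidin-only scavenger bead signal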
PREPL inhibitor = inhibitors of human prolyl oligopeptidase-like enzyme PREPL | AID 2751 | inhibition, % at 5.96 µM | 320,000 compounds, 0.68% hits | Q4J6C6 | recombinant PREPL, fluorescence polarization activity-based probe; in the data active = inhibition above about 43%;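 also: 0% = enzyme with DMSO and 100% = wells lacking enzyme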
Casp3 UBC13 ctr = inhibits human caspase-3 in UBC13 counter-screen; shares compounds with UBC13 inh; AID 488856; inhibition, % at 20 µM; Recombinant caspase-3, Caspase-Glo 3/7 luminescence, 60 min; 1,400 compounds, 4% hits;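 active = mean inhibition across replicates above about 26%, limit read from the data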;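 also: plate controls were DMSO with caspase-3 for no effect and DMSO wells lacking enzyme for full effect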
UBC13 confirm = confirmation of human UBC13 polyubiquitin inhibitors; shares compounds with UBC13 inh; 1,400 compounds, 68% hits; inhibition, % at 10 µM; AID 488859; UBC13 polyubiquitination, TR-FRET, biochemical; in the data active = inhibition above about 45%; inconclusive = no clear call, values can overlap the other calls
Numbers without * were called inactive; ? = inconclusive; / = no result shown; [ ] = remark or other dose.

SMILES | MEKK2mut PB1 HTS | UBC13 inh | MEKK2wt PB1 HTS | ATG4B inh | MEKK3 PB1 HTS | PREPL inhibitor | Casp3 UBC13 ctr | UBC13 confirm
CC(Sc1ccccc1)C(=O)N1CCN(S(=O)(=O)c2ccc(Cl)cc2)CC1 (stereo not given) | 0.0 | 4.4 | 97.0 | 6.8 | 97.0 | 15.0 | / | /
CC(C)Oc1ccc(Cl)cc1Nc1nc(NCCO)nc(N2CCCC2)n1 | 3.0 | 59.7* | 114.0 | 4.7 | 109.0 | 10.4 | 7.8 | 34.3
Cn1c(=O)cc(SCC(=O)N2CCN(C3CCCCC3)CC2)c2ccccc21 | / | 66.2* | / | -1.2 | / | 1.8 | -1.9 | ?
CCN(CC)CCCNc1nc2cc(OC)c(OC)cc2c2nc(-c3ccccc3)nn12 | 5.0 | 54.6* | 129.0 | -21.1 | 100.0 | 16.8 | -1.1 | 45.4*
Cc1cccnc1NC(=O)CN1C(=O)COc2ccc(Cl)cc21 | 3.0 | 4.0 | 103.0 | -2.1 | 100.0 | -1.0 | / | /
CCn1c(=O)cc(SCC(=O)NCCCN2CCN(c3ccc(F)cc3)CC2)c2ccccc21 | 11.0 | 91.7* | 119.0 | 0.6 | 105.0 | 11.5 | 0.3 | ?
COc1ccc(C(CNC(=O)c2ccc(-c3nc4ccccc4s3)o2)N2CCCC2)cc1 (stereo not given) | / | 61.3* | / | 1.6 | / | -66.7 | 7.6 | 53.3*
NCCCC[C@H]1CNC(=O)C(=O)N1CCc1cccc(F)c1 | -10.0 | 3.6 | 93.0 | -2.1 | 83.0 | 8.1 | / | /
Cn1c(=O)c2c(ncn2Cc2cccc(Cl)c2)n(C)c1=O | -5.0 | 74.3* | 93.0 | 2.6 | 90.0 | -0.9 | -9.1 | 74.9*
CC1CCCCN1CCNC(=O)c1ccc2c(=O)n(Cc3ccc(Cl)cc3)c(=S)[nH]c2c1 (stereo not given) | 33.0* | 49.2* | 169.0* | -2.1 | 107.0 | -47.4 | -1.2 | 61.3*
Cc1cccc2cc3c(N)c(C(=O)Nc4ccc(N5CCOCC5)cc4)sc3nc12 | 1.0 | -34.0 | 102.0 | -14.0 | 103.0 | 27.9 | / | /
O=C(COc1ccccc1F)Nc1ccccc1C(=O)NC1CC1 | / | -2.9 | / | -0.9 | / | 2.9 | / | /
C=CCSc1nc(C)cc(C(=O)OCC)c1C#N | -20.0 | -1.5 | 87.0 | -0.8 | 81.0 | 15.4 | / | /
O=C(O)C1C2C=CC(C2)C1C(=O)NCc1ccc(Cl)c(Cl)c1 (stereo not given) | -1.0 | -6.3 | 101.0 | -7.6 | 102.0 | -15.4 | / | /
COc1cc(/C=C2/SC(=Nc3ccc(O)cc3)NC2=O)cc(OC)c1O | -5.0 | 48.0* | 99.0 | 0.4 | 99.0 | -23.1 | -2.9 | 46.7*
Oc1ccc2ccccc2c1CNc1ccccn1 | 3.0 | 56.3* | 106.0 | -3.4 | 98.0 | -27.0 | -1.9 | 48.6*
CCN1CCN(CCCNC(=O)c2ccc3c(c2)NC(=O)/C(=C\c2cccc(C)c2)S3)CC1 | 19.0 | 55.3* | 165.0* | 23.3 | 103.0 | 7.0 | -0.3 | 65.3*
OCCN1CCN(CC/C=C2/c3ccccc3Sc3ccc(C(F)(F)F)cc32)CC1 | / | 66.2* | / | -1.2 | / | 2.9 | -0.6 | 70.9*
C[C@H]1CC[C@@]2(O[C@@H](CCO)C[C@H](O)[C@H]2O)O1 | 5.0 | -10.3 | 106.0 | -1.8 | 104.0 | 0.2 | / | /
O=C(NCc1ccc2c(c1)OCO2)c1ccc2c(c1)OCO2 | 10.0 | -9.5 | 103.0 | 6.5 | 101.0 | -3.8 | / | /
Cc1cc(SCC(=O)NC(=O)c2cccn2C)nc2ccccc12 | -23.0 | 55.8* | 84.0 | -5.7 | 87.0 | 0.7 | -1.9 | 67.5*
CN(C)CCCNC(=S)NCC(c1ccc(Cl)cc1Cl)c1c[nH]c2ccccc12 (stereo not given) | 73.0* | 60.1* | 223.0* | 7.6 | 110.0 | 39.2 | 2.5 | 88.0*
COc1ccc(C2N(c3cc(C)on3)C(=O)C3CCCN32)cc1OC (stereo not given) | -1.0 | 4.4 | 97.0 | -17.8 | 91.0 | -4.2 | / | /
CCOc1ccc(-c2nc(S(=O)(=O)c3ccccc3)c(NC)o2)cc1 | 1.0 | 46.7* | 99.0 | -6.5 | 100.0 | 5.1 | -0.2 | 33.1
C#CCOCCOCCOCCNc1nc(N2CCN(C(=O)Cn3cc(CCCN=C(N)N)nn3)CC2)nc(N2CCN(C(=O)[C@H]([C@@H](C)CC)n3cc(CCCCN)nn3)CC2)n1 | / | 23.1 | / | -3.9 | / | 11.7 | / | /
SMILES | MEKK2mut PB1 HTS | UBC13 inh | MEKK2wt PB1 HTS | ATG4B inh | MEKK3 PB1 HTS | PREPL inhibitor | Casp3 UBC13 ctr | UBC13 confirm
O=C1CCN(C(=O)Nc2cccc(Cl)c2)N1 | 2.0 | -19.0 | 102.0 | 6.6 | 100.0 | 8.3 | / | /
C=CCn1c(=O)c2ccccc2n2c(SCC(=O)NCC)nnc12 | 8.0 | 6.3 | 108.0 | -3.3 | 105.0 | 4.9 | / | /
O=C(CC1CCC1)Nc1cccc2c([N+](=O)[O-])cccc12 | / | -6.0 | / | -5.2 | / | 1.3 | / | /
CN1CCN(C(=O)C2CCN(c3ncnc4c3nc3n4CCCCC3)CC2)CC1 | -4.0 | 86.0* | 96.0 | 9.7 | 98.0 | -1.8 | 5.4 | 100.7*
O=C1c2cccc3cccc(c23)C(=O)N1CCc1ccccc1 | -12.0 | 51.3* | 100.0 | 24.4 | 101.0 | -0.7 | 3.3 | ?
CN1CCN(CCCNC(=O)CCN2C(=O)COc3ccccc32)CC1 | 1.0 | 10.4 | 100.0 | -5.3 | 101.0 | 0.6 | / | /
CC(Nc1nc(-c2ccccc2)nc2ccccc12)c1ccccc1 (stereo not given) | -6.0 | 22.0 | 108.0 | 8.8 | 74.0 | 3.8 | / | /
COc1ccc(/C=C/C(=O)c2ccccc2)cc1COc1ccc(F)cc1 | 6.0 | -3.6 | 110.0 | 2.3 | 109.0 | 13.7 | / | /
NC(N)=N/N=C/c1ccc(OCc2ccccc2)c(OCc2ccccc2)c1 | 116.0* | 110.5* | 302.0* | 0.5 | 89.0 | 36.8 | -1.2 | 124.9*
COc1ccccc1C1=NOC(C)(c2sc(-c3ccc(Cl)cc3)nc2C)C1 (stereo not given) | 3.0 | 6.1 | 87.0 | -9.1 | 85.0 | -14.5 | / | /
Cc1ccc(S(=O)(=O)N(C)C)cc1-n1c(SCC(=O)N(C)C)nc2ccccc2c1=O | -3.0 | -15.6 | 94.0 | -4.7 | 95.0 | -14.4 | / | /
COc1cc(CC(=O)OCC(=O)NC2CCCCCC2)cc(OC)c1OC | / | -0.4 | / | -7.0 | / | 13.2 | / | /
S=c1nc(NCCc2ccccc2Cl)c2ccccc2[nH]1 | -5.0 | 3.2 | 101.0 | -4.6 | 104.0 | / | / | /
Cc1ccccc1N(CC(=O)NC1CCCC1)C(=O)C1(C)CC(=O)N=C2C=CC(Cl)=CN21 (stereo not given) | 1.0 | 15.1 | 99.0 | 0.0 | 103.0 | 13.4 | / | /
Cc1ccc(CNC(=O)C2CCCN(c3nc4ccccc4o3)C2)cc1 (stereo not given) | -2.0 | -0.8 | 101.0 | -10.2 | 110.0 | -7.1 | / | /
CNC(=O)COC(=O)/C=C/c1cn(-c2ccccc2)nc1-c1ccc(C)o1 | -11.0 | 54.8* | 96.0 | -16.0 | 96.0 | -3.0 | 0.0 | 44.4
CC(C)(O)C#Cc1ccc(C(=O)N2CCN(c3ccc(F)cc3)CC2)cc1 | -14.0 | 0.1 | 83.0 | -2.1 | 93.0 | 6.4 | / | /
